# Data published in PubChem BioAssay AID1159580 (chemical genetic matrix, 2015).
# Hit rate of the full screen: of about 5,500 compounds, about 2,000 (36%) were called active. Not shown: some 18% with an inconclusive outcome. Some of the results follow. A number with no mark means an inactive call. Cut-off read from the data, not from the text of the source: active = normalized growth mostly below about 0.91 (no sharp cut-off); inconclusive = no clear call, values can overlap the other calls; inactive = mostly above about 0.92.
# Assay: chemical genetic growth profiling, strain panel (AID 1159580);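 note: tested at 20 µM; growth read once vehicle control cultures reached saturation at 30 °C; 1 = growth at the plate median or of vehicle wells; lower values mean less growth of the strain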
# Conditions: growth OD
smiles,measurement,setting,value
Cc1onc(-c2c(Cl)cccc2Cl)c1C(=O)N[C@@H]1C(=O)N2[C@@H]1SC(C)(C)[C@@H]2C(=O)O,normalized growth,"S. cerevisiae deletion strains, locus YJR066W, strain TOR1, hits give low values",0.946
same,normalized growth,"S. cerevisiae deletion strains, locus YJR075W, strain HOC1, hits give low values",1.02
same,normalized growth,"S. cerevisiae deletion strains, locus YKL009W, strain mrt4, hits give low values",0.986
same,normalized growth,"S. cerevisiae deletion strains, locus YKL068W, hits give low values",1.01
same,normalized growth,"S. cerevisiae deletion strains, locus YKL085W, strain MDH1 (second series), hits give low values",0.999
same,normalized growth,"S. cerevisiae deletion strains, locus YKL085W, strain MDH1, hits give low values",0.999
same,normalized growth,"S. cerevisiae deletion strains, locus YKL160W, strain elf1, hits give low values",0.982
same,normalized growth,"S. cerevisiae deletion strains, locus YKL190W, strain CNB1, hits give low values",1.01
same,normalized growth,"S. cerevisiae deletion strains, locus YKR001C, strain vps1, hits give low values",1
same,normalized growth,"S. cerevisiae deletion strains, locus YKR026C, strain gcn3, hits give low values",1.47 [resistant] (active)
same,normalized growth,"S. cerevisiae deletion strains, locus YKR091W, strain srl3, hits give low values",1
same,normalized growth,"S. cerevisiae deletion strains, locus YLL001W, strain dnm1, hits give low values",0.962
same,normalized growth,"S. cerevisiae deletion strains, locus YLL026W, hits give low values",1
same,normalized growth,"S. cerevisiae deletion strains, locus YLL041C, strain sdh2, hits give low values",0.987
same,normalized growth,"S. cerevisiae deletion strains, locus YLR027C, strain aat2, hits give low values",0.991
same,normalized growth,"S. cerevisiae deletion strains, locus YLR039C, strain RIC1, hits give low values",1.03
same,normalized growth,"S. cerevisiae deletion strains, locus YLR058C, strain SHM2, hits give low values",1.02
same,normalized growth,"S. cerevisiae deletion strains, locus YLR102C, strain apc9, hits give low values",0.994
same,normalized growth,"S. cerevisiae deletion strains, locus YLR113W, strain HOG1, hits give low values",1.06
same,normalized growth,"S. cerevisiae deletion strains, locus YLR221C, strain rsa3, hits give low values",1.05
same,normalized growth,"S. cerevisiae deletion strains, locus YLR258W, strain gsy2, hits give low values",1.02
same,normalized growth,"S. cerevisiae deletion strains, locus YLR262C, strain YPT6 (second series), hits give low values",0.961
same,normalized growth,"S. cerevisiae deletion strains, locus YLR262C, strain YPT6, hits give low values",1.02
same,normalized growth,"S. cerevisiae deletion strains, locus YLR268W, strain sec22, hits give low values",0.987
same,normalized growth,"S. cerevisiae deletion strains, locus YLR320W, strain mms22, hits give low values",1.06
same,normalized growth,"S. cerevisiae deletion strains, locus YLR330W, strain CHS5, hits give low values",1.02
same,normalized growth,"S. cerevisiae deletion strains, locus YLR342W, strain FKS1 (second series), hits give low values",1.04
same,normalized growth,"S. cerevisiae deletion strains, locus YLR342W, strain FKS1, hits give low values",0.979
same,normalized growth,"S. cerevisiae deletion strains, locus YLR357W, strain rsc2, hits give low values",0.98
same,normalized growth,"S. cerevisiae deletion strains, locus YLR370C, strain arc18, hits give low values",1.01
same,normalized growth,"S. cerevisiae deletion strains, locus YLR371W, strain rom2, hits give low values",0.985
same,normalized growth,"S. cerevisiae deletion strains, locus YLR384C, strain iki3, hits give low values",0.977
same,normalized growth,"S. cerevisiae deletion strains, locus YLR418C, strain cdc73, hits give low values",0.946
same,normalized growth,"S. cerevisiae deletion strains, locus YML016C, strain PPZ1, hits give low values",1.02
same,normalized growth,"S. cerevisiae deletion strains, locus YML032C, strain rad52, hits give low values",0.987
same,normalized growth,"S. cerevisiae deletion strains, locus YML120C, strain ndi1, hits give low values",0.99
same,normalized growth,"S. cerevisiae deletion strains, locus YML124C, strain tub3, hits give low values",0.985
same,normalized growth,"S. cerevisiae deletion strains, locus YMR058W, strain fet3, hits give low values",1.01
same,normalized growth,"S. cerevisiae deletion strains, locus YMR078C, strain ctf18, hits give low values",0.991
same,normalized growth,"S. cerevisiae deletion strains, locus YMR125W, strain sto1, hits give low values",0.951
same,normalized growth,"S. cerevisiae deletion strains, locus YMR129W, hits give low values",0.997
same,normalized growth,"S. cerevisiae deletion strains, locus YMR205C, strain PFK2, hits give low values",0.984
same,normalized growth,"S. cerevisiae deletion strains, locus YMR223W, strain ubp8, hits give low values",0.973
same,normalized growth,"S. cerevisiae deletion strains, locus YMR231W, strain pep5, hits give low values",0.985
same,normalized growth,"S. cerevisiae deletion strains, locus YMR307W, strain GAS1, hits give low values",1.02
same,normalized growth,"S. cerevisiae deletion strains, locus YNL067W, strain RPL9B, hits give low values",1
same,normalized growth,"S. cerevisiae deletion strains, locus YNL071W, strain lat1, hits give low values",0.998
same,normalized growth,"S. cerevisiae deletion strains, locus YNL128W, strain TEP1, hits give low values",1.01
same,normalized growth,"S. cerevisiae deletion strains, locus YNL183C, strain NPR1, hits give low values",1
same,normalized growth,"S. cerevisiae deletion strains, locus YNL209W, strain ssb2, hits give low values",1.02
same,normalized growth,"S. cerevisiae deletion strains, locus YNL233W, strain BNI4, hits give low values",0.997
same,normalized growth,"S. cerevisiae deletion strains, locus YNL248C, strain rpa49, hits give low values",1.03
same,normalized growth,"S. cerevisiae deletion strains, locus YNL250W, strain rad50, hits give low values",0.989
same,normalized growth,"S. cerevisiae deletion strains, locus YNL271C, strain bni1, hits give low values",0.98
same,normalized growth,"S. cerevisiae deletion strains, locus YNL298W, strain CLA4, hits give low values",0.999
same,normalized growth,"S. cerevisiae deletion strains, locus YNL307C, strain MCK1, hits give low values",0.987
same,normalized growth,"S. cerevisiae deletion strains, locus YNL322C, strain KRE1 (second series), hits give low values",0.965
same,normalized growth,"S. cerevisiae deletion strains, locus YNL322C, strain KRE1, hits give low values",1.01
same,normalized growth,"S. cerevisiae deletion strains, locus YNR049C, strain mso1, hits give low values",0.991
same,normalized growth,"S. cerevisiae deletion strains, locus YNR052C, strain pop2, hits give low values",0.997
same,normalized growth,"S. cerevisiae deletion strains, locus YOL006C, strain TOP1, hits give low values",1.03
same,normalized growth,"S. cerevisiae deletion strains, locus YOL012C, strain htz1",1.88
same,normalized growth,"S. cerevisiae deletion strains, locus YOL147C, strain pex11, hits give low values",0.987
same,normalized growth,"S. cerevisiae deletion strains, locus YOR001W, strain rrp6, hits give low values",0.972
same,normalized growth,"S. cerevisiae deletion strains, locus YOR061W, strain CKA2, hits give low values",1.03
same,normalized growth,"S. cerevisiae deletion strains, locus YOR069W, strain VPS5, hits give low values",1.02
same,normalized growth,"S. cerevisiae deletion strains, locus YOR070C, strain gyp1, hits give low values",1.01
same,normalized growth,"S. cerevisiae deletion strains, locus YOR080W, strain dia2, hits give low values",0.967
same,normalized growth,"S. cerevisiae deletion strains, locus YOR083W, strain WHI5, hits give low values",0.964
same,normalized growth,"S. cerevisiae deletion strains, locus YOR106W, strain vam3, hits give low values",0.957
same,normalized growth,"S. cerevisiae deletion strains, locus YOR136W, strain idh2, hits give low values",0.988
same,normalized growth,"S. cerevisiae deletion strains, locus YOR144C, strain elg1, hits give low values",0.989
same,normalized growth,"S. cerevisiae deletion strains, locus YOR184W, strain ser1, hits give low values",0.978
same,normalized growth,"S. cerevisiae deletion strains, locus YOR231W, strain MKK1, hits give low values",1.06
same,normalized growth,"S. cerevisiae deletion strains, locus YOR265W, strain rbl2, hits give low values",0.985
same,normalized growth,"S. cerevisiae deletion strains, locus YOR270C, strain vph1, hits give low values",0.995
same,normalized growth,"S. cerevisiae deletion strains, locus YOR290C, strain snf2, hits give low values",1.03
same,normalized growth,"S. cerevisiae deletion strains, locus YOR316C, strain cot1, hits give low values",0.998
same,normalized growth,"S. cerevisiae deletion strains, locus YPL051W, strain arl3, hits give low values",1.01
same,normalized growth,"S. cerevisiae deletion strains, locus YPL078C, strain atp4, hits give low values",0.951
same,normalized growth,"S. cerevisiae deletion strains, locus YPL106C, strain sse1, hits give low values",0.964
same,normalized growth,"S. cerevisiae deletion strains, locus YPL240C, strain hsp82, hits give low values",0.998
same,normalized growth,"S. cerevisiae deletion strains, locus YPL241C, strain CIN2, hits give low values",1.02
same,normalized growth,"S. cerevisiae deletion strains, locus YPL256C, strain CLN2, hits give low values",1.04
same,normalized growth,"S. cerevisiae deletion strains, locus YPR119W, strain clb2, hits give low values",0.99
same,normalized growth,"S. cerevisiae deletion strains, locus YPR141C, strain kar3, hits give low values",1
same,normalized growth,"S. cerevisiae deletion strains, locus YPR163C, strain tif3, hits give low values",0.998
same,normalized growth,"S. cerevisiae deletion strains, locus YPR167C, strain met16, hits give low values",0.985
same,normalized growth,"S. cerevisiae deletion strains, strain wtn01, hits give low values",0.97
same,normalized growth,"S. cerevisiae strains, strain wild type, hits give low values",1.02
